Laboratory results as given in the supplement of paper PMC10127200.
Counter-ions that a name gives are not always drawn.

What was measured:
Assay in all cases: Euclidean distance of Cell Painting phenotypic profile (signed KS, 77 features) to DMSO centroid (dimensionless distance); 5 or 10 uM (library dependent); higher = stronger phenotypic change vs DMSO (phenoactivity)
Conditions in all cases: 48 h
[1] = system: 786-O
Summary of the method: (§1)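 Five cancer lines and a healthy fibroblast line received library compounds at 10 or 5 uM (library-dependent, 0.1% DMSO final) for 48 h. Stained cells were imaged confocally at 20X (9 fields/well). Harmony extracted 77 features, each scored as a signed Kolmogorov-Smirnov statistic against same-plate vehicle wells. Profiles were plate-position corrected, correlation-weighted and replicate-averaged at the top dose. Phenoactivity is the Euclidean distance from each profile to the median vehicle profile.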

[2] = system: A549
Summary of the method: as §1

[3] = system: FB
Summary of the method: as §1

[4] = system: HEPG2
Summary of the method: as §1

[5] = system: OVCAR4
Summary of the method: as §1

| SMILES | Euclidean distance [1] | Euclidean distance [2] | Euclidean distance [3] | Euclidean distance [4] | Euclidean distance [5] |
| --- | --- | --- | --- | --- | --- |
| CC(C(=O)O)c1ccc(-c2ccccc2)c(F)c1 (stereo not given) [Flurbiprofen] | 0.962 | 0.696 | 1.21 | 0.393 | 1.27 |
| Nc1[nH]cnc2ncnc1-2 [Adenine HCl] | 1.09 | 0.466 | 1.18 | 0.46 | 1.59 |
| Oc1ncnc2[nH]ncc12 [Allopurinol] | 1.04 | 0.955 | 1.01 | 0.506 | 1.21 |
| N[C@H]1C(O)O[C@H](CO)[C@@H](O)[C@@H]1O (stereo not given in full) [Glucosamine] | 0.508 | 0.407 | 0.896 | 1.07 | 1.28 |
| S=C(N/N=C1/CCCc2cccnc21)N1CCN(c2ccccn2)CC1 | 3.03 | 3.6 | 3.2 | 2.23 | 1.11 |
| CS(=O)(=O)c1ccc(Oc2cc(F)cc(C#N)c2)c2c1[C@H](O)C(F)(F)C2 | 1.1 | 1.02 | 1.28 | 0.605 | 1.38 |
| OCCOCCN1CCN(C2=Nc3ccccc3Sc3ccccc32)CC1 [Quetiapine] | 0.8 | 0.671 | 0.864 | 1.02 | 0.901 |
| CC/C=C\C/C=C\C/C=C\C/C=C\C/C=C\CCCC(=O)O [Eicosapentaenoic Acid] | 0.992 | 1.07 | 0.941 | 0.664 | 1.41 |
| C[C@@H](O)[C@H]1C(=O)N2C(C(=O)O)=C(S[C@@H]3CN[C@H](C(=O)Nc4cccc(C(=O)O)c4)C3)[C@H](C)[C@H]12 [Ertapenem sodium] | 0.672 | 0.953 | 0.956 | 0.854 | 0.913 |
| CCc1ccc(Cc2ccc3c(c2)[C@]2(OC3)O[C@H](CO)[C@@H](O)[C@H](O)[C@H]2O)cc1 [Tofogliflozin(CSG 452)] | 1.15 | 1.03 | 0.713 | 0.386 | 1.56 |
| CC(=O)c1cc2c(o1)C(=O)c1ccccc1C2=O [Napabucasin] | 2.96 | 3.97 | 3.91 | 3.62 | 5.51 |
| Cc1c(OCC(F)(F)F)ccnc1C[S+]([O-])c1nc2ccccc2[nH]1 (stereo not given) [Lansoprazole] | 1.16 | 2.3 | 0.815 | 1.08 | 0.948 |
| CCCNC(=O)NS(=O)(=O)c1ccc(Cl)cc1 [Chlorpropamide] | 1.01 | 0.601 | 0.968 | 0.632 | 1.99 |
| NS(=O)(=O)c1cc2c(cc1Cl)NC(C(Cl)Cl)NS2(=O)=O (stereo not given) [Trichlormethiazide] | 1.14 | 0.794 | 0.859 | 0.531 | 0.98 |
| COc1cc(N)cn[n+]1-c1ccccc1 [Amezinium (methylsulfate)] | 1.39 | 0.864 | 0.801 | 0.523 | 1.16 |
| CCN(CC)C(=O)c1cccnc1 [Nikethamide] | 1.44 | 1.13 | 1.17 | 0.66 | 1.38 |
| C[C@]12C=CC(=O)C=C1CC[C@H]1[C@@H]3C[C@@H](O)[C@](O)(C(=O)CO)[C@@]3(C)C[C@H](O)[C@@]12F [Triamcinolone] | 0.975 | 1.88 | 1.81 | 1.35 | 1.94 |
| Cc1cc2c(C(N)=O)cccc2n1-c1nc2c(c(NCc3ccccc3)n1)COCC2 | 6.05 | 2.9 | 7.18 | 4.68 | 3.98 |
| CCn1cc(C(=O)O)c(=O)c2cnc(N3CCNCC3)nc21 [Pipemidic acid] | 1.47 | 0.855 | 1.02 | 0.639 | 1.13 |
| Nc1nc(N)c2nc(-c3ccccc3)c(N)nc2n1 [Triamterene] | 1.01 | 2.17 | 1.13 | 1.45 | 1.29 |
| CC1CCC(C(C)C)C(O)C1 (single isomer, unassigned; (-)) [(-)-Menthol] | 0.7 | 0.703 | 0.797 | 0.699 | 0.955 |
| Cn1ccnc1S [Methimazole] | 1.71 | 1.61 | 2.81 | 1.08 | 2.25 |
| O=C(c1ccccc1)c1ccc2n1CCC2C(=O)O (stereo not given) [Ketorolac tromethamine salt] | 0.861 | 0.868 | 0.834 | 0.47 | 0.82 |
| O=c1c(-c2ccc(O)cc2)coc2c([C@@H]3O[C@H](CO)[C@@H](O)[C@H](O)[C@H]3O)c(O)ccc12 [Puerarin] | 0.929 | 0.728 | 0.661 | 0.584 | 1.35 |
| NC(=O)c1ncn([C@@H]2O[C@H](CO)[C@@H](O)[C@H]2O)c1O [Mizoribine] | 1.26 | 0.927 | 0.917 | 0.657 | 0.855 |

| SMILES | Euclidean distance [1] | Euclidean distance [2] | Euclidean distance [3] | Euclidean distance [4] | Euclidean distance [5] |
| --- | --- | --- | --- | --- | --- |
| CC1(C)S[C@@H]2[C@H](NC(=O)[C@H](NC(=O)N3CCNC3=O)c3ccccc3)C(=O)N2[C@H]1C(=O)O [Azlocillin sodium salt] | 0.826 | 0.805 | 1.08 | 0.67 | 1.47 |
| COc1ccc2c(c1)c(CC(=O)OCC(=O)O)c(C)n2C(=O)c1ccc(Cl)cc1 [Acemetacin] | 0.932 | 0.994 | 1.09 | 0.526 | 1.57 |
| Cc1cccn2c(=O)c(-c3nnn[nH]3)cnc12 [Pemirolast potassium] | 1.31 | 0.747 | 0.893 | 0.682 | 1.05 |
| C[C@]12C=CC(=O)N[C@@H]1CC[C@@H]1[C@@H]2CC[C@]2(C)[C@@H](C(=O)Nc3cc(C(F)(F)F)ccc3C(F)(F)F)CC[C@@H]12 [Dutasteride] | 1.17 | 1.7 | 1.03 | 0.422 | 1.01 |
| CCOC(=O)C1=C(C)NC(C)=C(C(=O)OC)C1c1cccc(Cl)c1Cl (stereo not given) [Felodipine] | 1.02 | 1.19 | 0.651 | 0.85 | 0.942 |
| Nc1nc2cc(-c3ccc4ncc(C(=O)N5CCOCC5)n4c3)ccc2o1 [Serabelisib (INK-1117.MLN-1117.TAK-117)] | 1.02 | 1.76 | 2.6 | 1.39 | 1.61 |
| CCN(CC)CCOc1ccc(C(=C(Cl)c2ccccc2)c2ccccc2)cc1 [Clomifene citrate] | 4.89 | 3.99 | 3.36 | 4.07 | 3.4 |
| CC(C)(C)[C@@H]1NC(=O)O[C@@H]2CCC[C@H]2OC/C=C/C(F)(F)c2nc3ccccc3nc2O[C@@H]2C[C@@H](C(=O)N[C@]3(C(=O)NS(=O)(=O)C4(C)CC4)C[C@H]3C(F)F)N(C2)C1=O [Glecaprevir] | 1.01 | 1.22 | 0.806 | 0.687 | 0.812 |
| COC(=O)OCOc1c2n(ccc1=O)N([C@@H]1c3ccccc3SCc3c1ccc(F)c3F)[C@@H]1COCCN1C2=O [Baloxavir marboxil] | 0.818 | 1.3 | 1.58 | 0.558 | 0.843 |
| CCOC(=O)[C@H](CCc1ccccc1)N[C@H]1CCc2ccccc2N(CC(=O)O)C1=O [Benazepril] | 0.912 | 0.486 | 0.851 | 0.54 | 1.04 |
| C[C@@H]1C[C@H]2[C@@H]3CCC4=CC(=O)C=C[C@]4(C)[C@@]3(Cl)[C@@H](O)C[C@]2(C)[C@@]1(OC(=O)c1ccco1)C(=O)CCl [Mometasone furoate] | 2.05 | 1.97 | 1.79 | 0.88 | 2.18 |
| CN1CCc2nc(C(=O)N[C@@H]3C[C@@H](C(=O)N(C)C)CC[C@@H]3NC(=O)C(=O)Nc3ccc(Cl)cn3)sc2C1 [Edoxaban] | 1.02 | 0.603 | 0.835 | 0.275 | 0.602 |
| C(=C\c1ccccc1)/CN1CCN(C(c2ccccc2)c2ccccc2)CC1 [Cinnarizine] | 0.758 | 1.16 | 1.01 | 0.713 | 1.63 |
| CN1[C@@H]2CC[C@H]1C[C@@H](OC(=O)c1c[nH]c3ccccc13)C2 [Tropisetron HCl] | 0.839 | 1.16 | 1.16 | 0.825 | 0.93 |
| CCN1CCCC1CNC(=O)c1cc(S(N)(=O)=O)ccc1OC (stereo not given) [Sulpiride] | 0.713 | 1.29 | 0.953 | 1.17 | 0.676 |
| CC1=C(C(=O)O)N2C(=O)[C@@H](NC(=O)[C@H](N)c3ccccc3)[C@H]2SC1 [Cephalexin] | 1.16 | 1.01 | 1.05 | 0.939 | 1.1 |
| CC(C)(C)c1ccc(C(=O)CCCN2CCC(OC(c3ccccc3)c3ccccc3)CC2)cc1 [Ebastine] | 1.64 | 1.24 | 1.83 | 0.905 | 1.22 |
| C=CCc1ccc(O)c(-c2cc(CC=C)ccc2O)c1 [Magnolol] | 1.13 | 0.915 | 0.817 | 0.94 | 1.17 |
| CNC(=O)c1cc(COc2nnc(Nc3ccc(Cl)cc3)c3ccoc23)ccn1 [Telatinib] | 1.21 | 0.814 | 2.01 | 1.41 | 1.74 |
| COc1c2occc2cc2ccc(=O)oc12 [Methoxsalen] | 0.745 | 0.658 | 0.948 | 0.988 | 1.08 |
| CN(C(=O)c1ccc(F)cc1C(F)(F)F)C1CCN(c2nnc(-c3ccnn3C)c3ccccc23)CC1 | 1.45 | 0.959 | 1.03 | 1 | 1.53 |
| NC(=O)c1nc(F)cnc1O [Favipiravir (T-705)] | 0.685 | 0.513 | 0.835 | 0.762 | 0.894 |
| COc1ccc2cc3[n+](cc2c1OC)CCc1cc2c(cc1-3)OCO2 [Berberine chloride] | 1.19 | 1.36 | 2.07 | 1.41 | 1.31 |
| CN[C@@H](C)C(=O)N[C@H](C(=O)N1CCC[C@H]1c1nc(C(=O)c2ccc(F)cc2)cs1)C1CCCCC1 | 1.14 | 1.17 | 1.22 | 1.51 | 2.13 |
| CNCCCC1c2ccccc2C=Cc2ccccc21 [Protriptyline hydrochloride] | 1.15 | 0.784 | 1.82 | 1.74 | 0.952 |
